In PubChem BioAssay AID2472 (National Center for Advancing Translational Sciences (NCATS), 2010):
Several values for one entry are separate records, joined by “and”; a condition that tells them apart may be missing. Equal entries are not always repeated. About 2,000 (0.69%) of roughly 290,000 compounds were called active. No stated cut-off is given here; in the data, active means activity change below about -30%; inactive means the rest, inconclusive results apart. Only a selection was taken, and actives are over-represented in it overall. Some structures have more than one record in an assay (separate samples or runs), and their calls can disagree.

Assay: qHTS Assay for Inhibitors of Fructose-1,6-bisphosphate Aldolase from Giardia Lamblia: Coupling assay counterscreen
Details: coupling enzyme system counterscreen, AmpLite Red fluorescence; at 58.2 µM (top of the series)
Text: MLPCN Grant: MH085699-01 Assay Provider: Osnat Herzberg, University of Maryland NCGC Assay Overview: The objective of this project is to obtain compounds that inhibit Giardia lamblia growth. G. lamblia is a human pathogen which afflicts impoverished nations; it is the most common cause of outbreaks of diarrhea in the United States. During the course of our study of potential drug targets in Giardia, we have identified the Class II (Zn2+ functions in electrophilic catalysis) fructose-1,6-bisphosphate aldolase (FBPA) as an excellent candidate for drug targeting. FBPA is a key glycolytic pathway enzyme, essential for G. lamblia survival. The human FBPA belongs to the Class I aldolases, which have a different substrate binding site structure and a radically different catalytic mechanism (employing a lysine-Schiff base intermediate). Therefore, affinity-based or mechanism-based inhibitors of the Giardia FBPA are expected not to interfere with the catalytic function of the human FBPA. A glyceraldehyde-3-phosphate dehydrogenase/triose phosphate isomerase/NAD/arsenate coupled assay was adapted to the 1536-well HTP format for use in the primary screen. This was done by coupling it to a diaphorase/resazurin/resorufin reaction that can be monitored by fluorescence (excitation, 544 nm; emission, 590 nm). Compounds identified in this screen will be further evaluated by coupling the […]/triose phosphate isomerase/NADH assay to a phenazine methosulfate/tetranitroblue tetrazolium color reaction. False positives due to the dehydrogenases and diaphorase inhibition will be eliminated, and selectivity assay will triage inhibitors of mammalian triose phosphate isomerase and the Class I FBPA. G. lamblia FBPA inhibitors identified by the in vitro analyses will be examined for growth inhibition of Giardia trophozoites, and for cytotoxicity in human cells. This assay specifically addresses whether activity observed in the primary screen (AID 2451) is related to inhibition of the coupling assay used, as opposed to inhibition of aldolase. Actives in this assay are considered inconclusive for activity against aldolase.
NCGC Assay Protocol: Step,Parameter,Value,Description 1,Coupling enzyme reagent,2 uL,glyceraldehyde-3-phosphate 2,Compound,23 nL,3.68 nM-57.5 uM final concentration 3,Time,10 min,RT Incubation 4,Substrate/detection Reagent,2 uL,Substrate + enzyme coupling system + AmpLite Red kit 5,Time,20 min,RT Incubation 6,Detector,525 nm/598 nm (Fluorescence),ViewLux Fluorescence Read (Read 1) Notes: 1,Medium-binding black solid-bottom Kalypsys plates. FRD or Kalypsys dispenser. 2,Compound Library (10 mM ,1:5 dilution). Pin-transferred for a [final] range of 3.68 nM-57.5 uM. 3,RT incubation 4,FRD or Kalypsys dispenser, 2 uL of reaction mixture. Bottle kept at 4C and covered in foil to protect from light. 5,RT incubation 6,ViewLux Protocol 1194; Excitation filter wheel A (525/20 Pol; BODIPY TMR FP), Emission filter wheel B (598/25 S; BODIPY TMR FP S). Keywords: Fructose-bisphosphate aldolase, FBPA , Giardia lamblia , Giardia, HTS, Inhibitors
On the % scale 0 is the no-effect control and ±100 the full control effect.

| SMILES | activity change, negative = inhibition |
| --- | --- |
| C/C(CCc1c[nH]c2ccccc12)=N\O | -2.5% (inactive) |
| C[C@@H]1C[C@H]2CC[C@H](O2)[C@H](C)C(=O)O[C@@H](C)C[C@@H]2CC[C@@H](O2)[C@@H](C)C(=O)O[C@H](C)C[C@H]2CC[C@H](O2)[C@H](C)C(=O)O[C@@H](C)C[C@@H]2CC[C@@H](O2)[C@@H](C)C(=O)O1 | -0.707% (inactive) |
| CN(C)C[C@H]1CCCC[C@]1(O)c1cccc(O)c1 | 0.267% (inactive) |
| Cc1cccc2c(CCN)c[nH]c12 | -2.64% (inactive) |
| Nc1ccc(-c2ccc(N)c(N)c2)cc1N | 3.84% (inactive) |
| C[C@H]1C/C=C/[C@@H]2[C@@H]3O[C@]3(C)[C@@H](C)[C@H]3[C@H](Cc4ccccc4)NC(=O)[C@]32OC(=O)O/C=C/[C@](C)(O)C1=O | 1.28% (inactive) |
| CCCCCCCCCCCCN=C(N)N | -0.411% (inactive) |
| NCCc1c[nH]c2ccc(O)cc12 | -9.84% (inactive) and -40.6% (active) |
| N#Cc1cc(Br)c(O)c(Br)c1 | 2.57% (inactive) |
| CCOC(=O)C(O)(c1ccc(NC(=O)c2ccco2)c(OC)c1)C(F)(F)F (stereo not given) | -4.29% (inactive) |
| C[C@]12O[C@H](C[C@@]1(O)C(=O)O)n1c3ccccc3c3c4c(c5c6ccccc6n2c5c31)CNC4=O | 0.208% (inactive) |
| COc1cc(Cn2c(N)c(C(=O)NCc3ccco3)c3nc4ccccc4nc32)cc(OC)c1OC | -52% (active) |
| CC(=O)[O][Sn]([c]1ccccc1)([c]1ccccc1)[c]1ccccc1 | -1.83% (inactive) |
| CO[C@H]1[C@@H](O)[C@@H](C)O[C@H](O[C@H]2[C@H](Oc3cccc4c(O)c5c(=O)oc6ccc(C)c7c(=O)oc(c34)c5c67)O[C@H](C)[C@H](O)[C@@H]2O)[C@@H]1O | -47.8% (active) |
| CCOC(=O)c1c(N)n(Cc2ccccc2)c2nc3ccccc3nc12 | -2.59% (inactive) |
